In PubChem BioAssay:
Where “and” joins values, the source holds several entries; their conditions need not be identical. Equal values may be shown once. For some of these results: Entries with a potency or affinity are not part of this list. Where a structure was tested more than once in an assay, its records may differ in their call. Calls of active or inactive are those of the source. Unless noted, how the calls were made is not given here.

Assays:
[1] = antimalarial activity against Dd2 strain (AID 2302;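 active means growth inhibition above 50% at the single 2 µM test dose, taken to imply half-maximal potency below 2 µM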;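 further: 0% = DMSO untreated growth and 100% = chloroquine plus artemisinin killed control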); details: P. falciparum Dd2 in RBCs, LDH growth readout, 72 h; at 2 µM; stronger effect = higher value
[2] = HepG2 cytotoxicity, primary screen, cytotoxicity control for P. falciparum antimalarial project, cell-based, ATP luminescence (AID 2303;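 active means inhibition above 50%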;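 further: 0% = DMSO wells and 100% = digitonin-killed cells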); details: HepG2 viability, 24-48 h, at 10 µM, stronger effect = higher value
[3] = target: L-lactate dehydrogenase (Plasmodium falciparum (isolate CDC / Honduras)) (UniProt Q27743); assay: PfLDH activity inhibition – cell lysate, 3D7 strain, counter-screen for P. falciparum growth inhibition project (AID 2304);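 further: 0% = vehicle and 100% = reference inhibitor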; details: P. falciparum 3D7 crude extract, LDH APAD/NBT absorbance; at 2 µM; stronger effect = higher value
L-lactate dehydrogenase (Plasmodium falciparum (isolate CDC / Honduras)), sequence (Q27743 whole entry, looked up): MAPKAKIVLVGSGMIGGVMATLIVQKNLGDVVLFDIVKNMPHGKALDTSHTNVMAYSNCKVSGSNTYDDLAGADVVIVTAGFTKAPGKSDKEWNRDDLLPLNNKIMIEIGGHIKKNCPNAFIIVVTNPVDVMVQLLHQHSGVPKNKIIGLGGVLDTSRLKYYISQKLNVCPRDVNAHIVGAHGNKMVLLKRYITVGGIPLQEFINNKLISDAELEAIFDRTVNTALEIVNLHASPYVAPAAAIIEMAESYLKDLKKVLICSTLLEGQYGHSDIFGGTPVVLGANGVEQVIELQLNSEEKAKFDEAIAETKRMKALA

[4] = inhibition of 3D7 malaria parasite growth – strain 3D7 (AID 2306);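 further: 0% = DMSO wells and 100% = chloroquine plus artemisinin control wells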; details: P. falciparum 3D7 erythrocytic growth, LDH absorbance, 72 h; at 2 µM; stronger effect = higher value
[5] = target: Calcium-dependent protein kinase 1 (Plasmodium falciparum (isolate 3D7)) (UniProt P62344); assay: PfCDPK1 kinase inhibitors, biochemical, TCAMS library (AID 1159585; cut-off not given, nearly all actives have IC50 up to about 0.98 µM;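 further: inhibitors leave more ATP so luminescence rises with inhibition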); details: recombinant PfCDPK1, Kinase-Glo ATP depletion luminescence
Calcium-dependent protein kinase 1 (Plasmodium falciparum (isolate 3D7)), sequence (P62344 whole entry, looked up): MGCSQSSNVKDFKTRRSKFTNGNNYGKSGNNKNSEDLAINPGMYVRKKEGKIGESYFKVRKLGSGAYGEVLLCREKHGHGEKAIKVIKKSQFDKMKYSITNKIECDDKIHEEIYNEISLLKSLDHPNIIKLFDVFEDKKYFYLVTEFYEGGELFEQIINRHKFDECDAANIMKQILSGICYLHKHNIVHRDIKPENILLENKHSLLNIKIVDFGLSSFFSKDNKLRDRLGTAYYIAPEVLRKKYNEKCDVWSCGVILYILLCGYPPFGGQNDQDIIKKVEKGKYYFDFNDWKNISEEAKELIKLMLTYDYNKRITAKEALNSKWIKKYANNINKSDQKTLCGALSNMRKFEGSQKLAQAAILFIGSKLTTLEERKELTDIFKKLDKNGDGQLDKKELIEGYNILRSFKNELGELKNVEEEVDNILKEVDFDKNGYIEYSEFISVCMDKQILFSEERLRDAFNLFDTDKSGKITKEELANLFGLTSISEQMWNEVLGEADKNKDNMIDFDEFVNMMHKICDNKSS

[6] = target: Plasmodium falciparum protein kinase 6 (PK6, PF3D7_1337100) (UniProt Q8IDW1); assay: PfPK6 kinase inhibitors, biochemical, TCAMS library (AID 1159586); details: recombinant PfPK6, Kinase-Glo ATP depletion luminescence
Plasmodium falciparum protein kinase 6 (PK6, PF3D7_1337100), sequence (Q8IDW1 1-305): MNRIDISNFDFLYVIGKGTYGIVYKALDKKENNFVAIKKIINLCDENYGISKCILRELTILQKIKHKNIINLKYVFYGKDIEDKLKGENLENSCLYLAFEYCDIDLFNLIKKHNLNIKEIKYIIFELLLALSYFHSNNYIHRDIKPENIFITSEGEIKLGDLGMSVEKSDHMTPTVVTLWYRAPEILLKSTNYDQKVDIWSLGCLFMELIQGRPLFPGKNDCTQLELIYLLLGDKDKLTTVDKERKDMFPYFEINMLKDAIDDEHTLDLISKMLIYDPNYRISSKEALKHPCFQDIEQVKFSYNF

[7] = target: Protein kinase 7 (PK7), Plasmodium falciparum 3D7 (PF3D7_0213400) (UniProt Q7YTF7); assay: inhibition of Plasmodium PK7 catalytic activity – biochemical, TCAMS antimalarial set, Kinase-Glo luminescence (AID 1159587); details: recombinant PfPK7, Kinase-Glo ATP depletion luminescence
Protein kinase 7 (PK7), Plasmodium falciparum 3D7 (PF3D7_0213400), sequence (Q7YTF7 1-343): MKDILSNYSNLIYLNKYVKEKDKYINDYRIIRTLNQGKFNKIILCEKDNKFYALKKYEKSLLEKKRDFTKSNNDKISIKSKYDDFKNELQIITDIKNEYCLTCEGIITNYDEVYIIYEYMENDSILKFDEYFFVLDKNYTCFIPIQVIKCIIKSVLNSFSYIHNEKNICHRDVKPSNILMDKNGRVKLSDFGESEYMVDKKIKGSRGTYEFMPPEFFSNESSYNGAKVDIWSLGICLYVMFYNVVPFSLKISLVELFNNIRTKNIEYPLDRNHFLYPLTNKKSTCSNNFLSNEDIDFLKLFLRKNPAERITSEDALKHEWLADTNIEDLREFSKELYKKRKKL

[8] = target: Calcium-dependent protein kinase 4 (Plasmodium falciparum (isolate 3D7)) (UniProt Q8IBS5); assay: PfCDPK4 kinase inhibitors, biochemical, TCAMS library (AID 1159588; cut-off not given, nearly all actives have IC50 up to about 0.91 µM); details: recombinant PfCDPK4, Kinase-Glo ATP depletion luminescence
Calcium-dependent protein kinase 4 (Plasmodium falciparum (isolate 3D7)), sequence (Q8IBS5 whole entry, looked up): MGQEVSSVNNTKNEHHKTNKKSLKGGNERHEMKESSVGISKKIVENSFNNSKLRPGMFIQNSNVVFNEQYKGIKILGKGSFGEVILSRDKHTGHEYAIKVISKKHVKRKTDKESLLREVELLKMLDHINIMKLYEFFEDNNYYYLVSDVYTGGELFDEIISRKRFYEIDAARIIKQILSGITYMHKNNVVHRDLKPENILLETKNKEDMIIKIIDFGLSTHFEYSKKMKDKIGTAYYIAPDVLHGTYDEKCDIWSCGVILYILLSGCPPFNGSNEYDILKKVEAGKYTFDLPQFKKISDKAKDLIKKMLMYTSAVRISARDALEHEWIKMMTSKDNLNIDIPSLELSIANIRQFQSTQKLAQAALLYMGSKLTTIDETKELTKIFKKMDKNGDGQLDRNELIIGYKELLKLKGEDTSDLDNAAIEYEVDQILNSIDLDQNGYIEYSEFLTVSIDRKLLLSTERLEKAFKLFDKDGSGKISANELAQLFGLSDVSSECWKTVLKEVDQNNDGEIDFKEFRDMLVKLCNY

Row | SMILES | growth inhibition [1] | inhibition [2] | inhibition [3] | growth inhibition [4] | outcome [5] | outcome [6] | outcome [7] | outcome [8]
1 | CCCCCC(C)C(C)c1cc(O)c2c(c1)O[C@@]1(C(C)C)CC(O)[C@H](C)[C@@H]2C1 (some centres undefined) | 87% (active) | 1% (inactive) | -3% (inactive) | 93% (active) | inactive | inactive | inactive | inactive
2 | Cc1cc(N(C)C2CCN(C)CC2)nc(Nc2ccc(Cl)cc2)n1 | 90% (active) | 15% (inactive) | -6% (inactive) | 98% (active) | inactive | inactive | inactive | inactive
3 | CCc1ccc(CC(C)NCC(O)c2ccccc2)cc1 (centres undefined) | 77% (active) | -7% (inactive) | -3% (inactive) | 89% (active) | inactive | inactive | inactive | inactive
4 | COc1ccc(C(=O)[C@H]2C[C@@H]2CN2CC=C(c3c(C)[nH]c4ccccc34)CC2)cc1 | 94% (active) | 16% (inactive) | -6% (inactive) | 96% (active) | inactive | inactive | inactive | inactive
5 | CNCCc1c(O)ccc2ccccc12 | -1% (inactive) | 6% (inactive) | 2% (inactive) | 94% (active) | inactive | inactive | inactive | inactive
6 | Cc1c(C)c2c(c(C)c1O)CC[C@@](C)(C(=O)N1CCC(CN3CCC(c4c[nH]c5ccccc45)CC3)CC1)O2 | 90% (active) | 21% (inactive) | 3% (inactive) | 98% (active) | inactive | inactive | inactive | inactive
7 | CC(C)c1ccc(C=CC(=O)NC2CCC(CN3CCC(c4c[nH]c5ccccc45)CC3)CC2)cc1 (centres undefined) | 85% (active) | 50% (active) | -3% (inactive) | 101% (active) | inactive | inactive | inactive | inactive
8 | O=C1Nc2cccc3c2C1(CCCCCN1CC=C(c2c[nH]c4ccccc24)CC1)CCC3 (centres undefined) | 89% (active) | 2% (inactive) | 3% (inactive) | 94% (active) | inactive | inactive | inactive | inactive
9 | CN(Cc1ccccc1)C1CCN(CCc2c[nH]c3ccc(F)cc23)CC1 | 91% (active) | 28% (inactive) | 5% (inactive) | 100% (active) | inactive | inactive | inactive | inactive
10 | O=C(C=Cc1ccccc1C(F)(F)F)NC1CCC(CN2CCC(c3c[nH]c4ccccc34)CC2)CC1 (centres undefined) | 47% (inactive) and 90% (active) | 47% (inactive) and 73% (active) | -1% (inactive) and 1% (inactive) | 102% (active) | inactive | inactive | inactive | inactive
11 | CCCCCc1cc(O)c2c(c1)OC(C)(C)CC2C1=CCN(Cc2cccnc2)CC1 (centres undefined) | 97% (active) | 15% (inactive) | -1% (inactive) | 97% (active) | inactive | inactive | inactive | inactive
12 | Cc1cccc(C(=O)Nc2ccnc(N(C)C3CCN(Cc4cccc(O)c4)CC3)c2)c1 | 62% (active) | 5% (inactive) | -1% (inactive) | 89% (active) | inactive | inactive | inactive | inactive
13 | COc1cccc(C(=O)[C@H]2C[C@@H]2CN2CC=C(c3c[nH]c4cccc(Br)c34)CC2)c1 | 85% (active) | 22% (inactive) | -3% (inactive) | 96% (active) | inactive | inactive | inactive | inactive
14 | O=C(/C=C/c1ccc(Cl)c(Cl)c1)NC1CCC(N2CCC(c3c[nH]c4ccccc34)CC2)CC1 (centres undefined) | 69% (active) | 41% (inactive) | 7% (inactive) | 100% (active) | inactive | inactive | inactive | inactive
15 | Oc1ccc(CN2CCN(CCOC(c3ccccc3)c3ccc(Cl)cc3)CC2)cc1Cl (centres undefined) | 97% (active) | 11% (inactive) | -3% (inactive) | 98% (active) | inactive | inactive | inactive | inactive
16 | FC(F)(F)c1ccc(NC(=S)NC2CCC(CN3CCC(c4c[nH]c5ccccc45)CC3)CC2)cc1 (centres undefined) | 99% (active) and 100% (active) | 65% (active) and 92% (active) | 2% (inactive) and -1% (inactive) | 100% (active) and 101% (active) | inactive | inactive | inactive | inactive
17 | Cc1nc(-c2ccc(-c3ccc(C(=O)Nc4ccc5c(c4)C4(CCNCC4)CO5)cc3)c(C)c2)no1 | 15% (inactive) | 37% (inactive) | -3% (inactive) | 90% (active) | inactive | inactive | inactive | inactive
18 | S=C(Nc1ccc2c(c1)OCCO2)NC1CCC(CN2CCC(c3c[nH]c4ccccc34)CC2)CC1 (centres undefined) | 7% (inactive) and 1% (inactive) | 31% (inactive) and 32% (inactive) | -8% (inactive) and -1% (inactive) | 96% (active) and 92% (active) | inactive | inactive | inactive | inactive
19 | Cc1ccc(CC(C)NCC(O)c2cccc(C(F)(F)F)c2)cc1F (centres undefined) | 91% (active) | 15% (inactive) | 3% (inactive) | 97% (active) | inactive | inactive | inactive | inactive
20 | COc1cccc(CC(C)NCC(O)c2cccc(Cl)c2)c1 (centres undefined) | 76% (active) | 7% (inactive) | -1% (inactive) | 85% (active) | inactive | inactive | inactive | inactive
21 | COc1ccc(CCNCc2ccc3nc(N)cc(C)c3c2)cc1 | 86% (active) | 23% (inactive) | -5% (inactive) | 100% (active) | inactive | inactive | inactive | inactive
22 | CC(Cc1ccc(C(C)(C)C)cc1)NCC(O)c1ccccc1 (centres undefined) | 89% (active) | 5% (inactive) | 3% (inactive) | 94% (active) | inactive | inactive | inactive | inactive
23 | CC(=O)Nc1ccc(CN2CCC(N(C)c3ccc(NC(=O)c4cccc(C)c4)cc3)CC2)cc1 | 50% (active) | -7% (inactive) | -4% (inactive) | 91% (active) | inactive | inactive | inactive | inactive
